In PubChem BioAssay (EPA / NIEHS) one finds outcome and AC50 data, which are given here for 40 compounds.

For orientation: AC50 means the concentration at which the activity in the assay is half-maximal.

Active and inactive are the calls of the source. The calls were made as follows: active = hit-call score of the fitted dose curve at least 0.9, where 1 is the maximum; inactive = score below 0.9.

Aryl hydrocarbon receptor (Homo sapiens), sequence (P35869 whole entry, looked up): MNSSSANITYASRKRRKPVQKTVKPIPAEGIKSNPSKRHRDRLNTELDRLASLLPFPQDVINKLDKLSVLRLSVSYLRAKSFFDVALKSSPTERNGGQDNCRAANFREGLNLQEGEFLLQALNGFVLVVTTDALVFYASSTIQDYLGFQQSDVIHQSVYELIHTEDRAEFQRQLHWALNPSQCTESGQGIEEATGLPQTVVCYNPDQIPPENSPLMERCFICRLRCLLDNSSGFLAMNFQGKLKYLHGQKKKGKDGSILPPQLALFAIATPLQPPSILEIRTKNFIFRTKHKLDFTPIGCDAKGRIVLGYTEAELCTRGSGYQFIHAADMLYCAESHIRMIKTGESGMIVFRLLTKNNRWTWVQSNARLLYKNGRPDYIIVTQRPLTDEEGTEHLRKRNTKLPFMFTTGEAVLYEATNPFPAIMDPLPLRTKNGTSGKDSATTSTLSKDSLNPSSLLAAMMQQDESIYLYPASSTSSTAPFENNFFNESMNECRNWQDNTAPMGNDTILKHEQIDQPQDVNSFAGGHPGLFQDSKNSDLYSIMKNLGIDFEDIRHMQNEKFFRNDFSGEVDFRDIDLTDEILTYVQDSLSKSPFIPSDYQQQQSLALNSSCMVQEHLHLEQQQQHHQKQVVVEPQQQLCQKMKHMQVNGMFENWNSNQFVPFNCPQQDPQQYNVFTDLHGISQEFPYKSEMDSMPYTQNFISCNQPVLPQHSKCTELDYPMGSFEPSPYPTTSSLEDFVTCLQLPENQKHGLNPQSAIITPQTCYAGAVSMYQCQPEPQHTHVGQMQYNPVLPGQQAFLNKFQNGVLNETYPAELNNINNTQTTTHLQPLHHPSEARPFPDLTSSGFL

In the test the target is Aryl hydrocarbon receptor (Homo sapiens) (UniProt P35869). The test is described as follows: ATG_Ahr_CIS: Attagene CIS-FACTORIAL HepG2 Assay for human Aryl Hydrocarbon Receptor (Ahr) (AID 2282930). The note with it: HepG2 AhR cis-factorial reporter transcription; actives raise or lower the signal. As to the method:
ATG_CIS is a cell-based, multiplexed-readout assay that uses HepG2, a human liver cell line, with measurements taken at 24 hours after chemical dosing in a 24-well plate.ATG_Ahr_CIS is one of 52 assay component(s) measured or calculated from the ATG_CIS assay. It is designed to make measurements of mRNA induction, a form of inducible reporter, as detected with fluorescence intensity signals by Reverse transcription polymerase chain reaction (RT-PCR) and Capillary electrophoresis technology.Data from the assay component ATG_Ahr_CIS was analyzed into 1 assay endpoint. This assay endpoint, ATG_Ahr_CIS, was analyzed with bidirectional fitting relative to DMSO as the negative control and baseline of activity. Using a type of inducible reporter, measures of mRNA for gain or loss-of-signal activity can be used to understand the reporter gene at the transcription factor-level as they relate to the gene AHR. Furthermore, this assay endpoint can be referred to as a primary readout, because this assay has produced multiple assay endpoints where this one serves a reporter gene function. To generalize the intended target to other relatable targets, this assay endpoint is annotated to the dna binding intended target family, where the subfamily is basic helix-loop-helix protein.
Human liver HepG2 cells are transiently transfected with multiple reporter transcription units (MRTUs) in 6-well plates using FuGene 6 reagent (Roche; 3 ml FuGene/1 mg DNA). The MRTU constructs are regulated by a cis-regulating element (promoter). […] A major difference between the CIS and TRANS system is that in CIS activities of endogenous TFs are measured, whereas the TRANS assay evaluates changes in activities of exogenous, chimeric NR-Gal4 proteins. […] At the end of 24 hour incubation, total RNA was isolated using TriZol reagent (Invitrogen). The isolated RNA is then reverse-transcribed using oligo(dT) primer and Mo-MLV reverse transcriptase (Invitrogen) with DNAse I (Ambion) treatment for 30 min. The one-tenth of the produced cDNA was amplified by PCR using Taq DNA polymerase (Invitrogen) and two reporter sequence-specific primers. The PCR products were fluorescently labeled by primer extension with 6-arboxyfluorescein (6-FAM) 5'-labeled reporter sequence-specific primer (2 min at 95 C, 20 s at 68 C and 10 min at 72 C) and these products were digested with 5U of HpaI (New England Biolabs) for 2h at 37 C. […] The raw capillary electrophoresis data was processed using Attagraph software (Attagene).
Regarding `Cc1ccc(OP(=O)(Oc2ccc(C)cc2C)Oc2ccc(C)cc2C)c(C)c1`, the result was inactive. For `CC(C)(C)c1ccc(CCOc2ncnc3ccccc23)cc1`, the outcome was inactive. Consider `BrCCCCBr`, for which the result was inactive. The same measure, in the same setting: under `O=C(CCl)Nc1ccccc1` stands “inactive”.

For `C1CN2CCN1CC2`, the outcome was inactive. Still for that read-out and setting: the result for `CCCSP(=S)(OCC)Oc1ccc(SC)cc1` (stereo not given) reads “inactive”; that for `CC(C=O)Cc1ccc2c(c1)OCO2` (stereo not given), “inactive”. Regarding `CCCCS(=O)(=O)Cl`, the compound was called inactive. Turning to `BrCC(Br)c1ccccc1` (stereo not given), the outcome was inactive. On to `C1CCC(C2CCCCC2)CC1`, for which the result was inactive. Regarding `Cc1cc(Cl)ccc1OC(C)C(=O)O` (stereo not given), the AC50 is 28.5 µM (active). For `CCCCOC(C)=O`, the outcome was inactive.

Regarding `C=CCCl`, the compound was called inactive. On to `CCOC(=O)C(SP(=S)(OC)OC)c1ccccc1` (stereo not given), for which the compound was called inactive. `N#Cc1ccccc1N`: the AC50 was 33.2 µM (active). As for `O=C=Nc1ccc(Cl)cc1`, the compound was classed as inactive. Consider `c1ccc2sc(SNC3CCCCC3)nc2c1`, for which the AC50 is 4.84 µM (active). Turning to `Nc1nc(N)nc(Cl)n1`, the compound was classed as inactive. Regarding `CCCCN(CCCC)C(=S)[S-].CCCCN(CCCC)C(=S)[S-].[Ni+2]`, the compound was classed as inactive.

Turning to `CCOc1ccc(N)cc1`, the compound was classed as inactive. Take `CCC(C)(C#N)N=NC(C)(C#N)CC` (stereo not given): the result was inactive. `C=CC(=O)NC(C)(C)CC(C)=O`: the compound was classed as inactive. In the case of `c1csc(-c2ccc(-c3cccs3)s2)c1`, the AC50 is 0.739 µM (active). Turning to `Cc1cc(SCc2sc(-c3ccc(C(F)(F)F)c(F)c3)nc2C)ccc1OCC(=O)O`, the compound was called inactive.

Turning to `C[C@]12CC[C@@H](O)C[C@@H]1CC[C@@H]1[C@@H]2CC[C@]2(C)C(=O)CC[C@@H]12`, the outcome was inactive. As for `O=c1[nH]c2ccccc2n1C1CCN(CCCC(c2ccc(F)cc2)c2ccc(F)cc2)CC1`, the result was inactive. Regarding `CC(C)(C1CCC(O)CC1)C1CCC(O)CC1` (stereo not given), the compound was classed as inactive. As to `OC(Cc1ccccc1Cl)(Cn1[nH]cnc1=S)C1(Cl)CC1` (stereo not given), the compound was called inactive.

Turning to `C=CCN=C=S`, the call was inactive. With `C#CCOC(=O)/C=C(C)/C=C/CC(C)CCCC(C)C` (stereo not given), the compound was classed as inactive.

For the compound `CN(C)[C@@H]1C(=O)C(C(N)=O)=C(O)[C@@]2(O)C(=O)C3=C(O)c4c(O)ccc(Cl)c4[C@@](C)(O)[C@H]3C[C@@H]12`, the compound was called inactive.

`C[C@H]1C(=O)O[C@@H]2CCN3CC=C(COC(=O)[C@](C)(O)[C@]1(C)O)[C@H]23`: the outcome was inactive. Consider `COc1ccc([N+](=O)[O-])cc1O`, for which the result was inactive. On to `Clc1cc(C(Cl)(Cl)Cl)cnc1Cl`, for which the call was inactive. In the case of `C=CC(Cl)CCl` (stereo not given), the outcome was inactive.

Take `CC(C)(C)c1ccccc1O`: the compound was classed as inactive.

As for `COCC(=O)N(c1c(C)cccc1C)[C@H](C)C(=O)OC`, the outcome was inactive. For `Nc1c(Oc2ccccc2)cc(O)c2c1C(=O)c1ccccc1C2=O`, the AC50 is 1.71 µM (active). In the case of `CC(C)[N+](=O)[O-]`, the compound was called inactive. The same measure, in the same setting: the result for `O=[N+]([O-])c1ccc(Cl)c([N+](=O)[O-])c1` reads “inactive”.
